Source: PubChem BioAssay AID1159580 (chemical genetic matrix, 2015)
“And” between values parts separate entries of the source, which are not always exact repeats. Equal values may be shown once. Screen size: about 5,500 compounds; about 2,000 (36%) were called active. About 18% were inconclusive and are not listed. No stated cut-off is given here; in the data, active means normalized growth mostly below about 0.91 (no sharp cut-off); inconclusive means no clear call, values can overlap the other calls; inactive means mostly above about 0.92. This is one part of the list.

Assay: chemical genetic growth profiling, strain panel (AID 1159580);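 further: tested at 20 µM; growth read once vehicle control cultures reached saturation at 30 °C; 1 = growth at the plate median or of vehicle wells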
Conditions: S. cerevisiae deletion strains, growth OD

Measured: normalized growth

CCCCc1nc(Cl)c(CO)n1Cc1ccc(-c2ccccc2-c2nn[nH]n2)cc1
inactive: locus YAL013W, strain DEP1, stronger effect = lower value 1.01 | locus YAL021C, strain ccr4, stronger effect = lower value 0.992 | locus YAL026C, strain drs2, stronger effect = lower value 0.99 | locus YAL030W, strain snc1, stronger effect = lower value 0.974 | locus YBL061C, strain skt5, stronger effect = lower value 0.99 | locus YBR009C, strain hhf1, stronger effect = lower value 0.993 | locus YBR021W, strain FUR4, stronger effect = lower value 1.01 | locus YBR023C, strain chs3, stronger effect = lower value 0.981 | locus YBR171W, strain sec66, stronger effect = lower value 0.994 | locus YBR229C, strain ROT2, stronger effect = lower value 1.01 | locus YBR231C, strain swc5, stronger effect = lower value 0.968 | locus YBR279W, strain paf1, stronger effect = lower value 0.986 | locus YCL011C, strain gbp2, stronger effect = lower value 0.984 | locus YCL016C, strain dcc1, stronger effect = lower value 0.983 | locus YCL029C, strain bik1, stronger effect = lower value 1.01 | locus YCL061C, strain MRC1, stronger effect = lower value 0.989 | locus YCL069W, strain vba3, stronger effect = lower value 0.985 | locus YCR088W, strain abp1, stronger effect = lower value 0.976 | locus YDL005C, strain med2, stronger effect = lower value 0.977 | locus YDL035C, strain GPR1, stronger effect = lower value 1.02 | locus YDL040C, strain nat1, stronger effect = lower value 0.971 | locus YDL074C, strain BRE1, stronger effect = lower value 1.03 | locus YDL101C, strain DUN1, stronger effect = lower value 1.01 | locus YDL134C, strain PPH21, stronger effect = lower value 1.01 | locus YDL185W, strain tfp1, stronger effect = lower value 1 | locus YDL192W, strain arf1, stronger effect = lower value 1 | locus YDR001C, strain nth1, stronger effect = lower value 0.992 | locus YDR069C, strain doa4, stronger effect = lower value 0.975 | locus YDR101C, strain arx1, stronger effect = lower value 0.996 | locus YDR137W, strain rgp1, stronger effect = lower value 0.986 | locus YDR150W, strain NUM1, stronger effect = lower value 1.01 | locus YDR159W, strain sac3, stronger effect = lower value 0.943 | locus YDR162C, strain NBP2, stronger effect = lower value 1.01 | locus YDR195W, strain ref2 0.93 | locus YDR297W, strain sur2, stronger effect = lower value 0.993 | locus YDR318W, strain mcm21, stronger effect = lower value 1.01 | locus YDR334W, strain swr1, stronger effect = lower value 0.966 | locus YDR335W, strain msn5, stronger effect = lower value 0.992 | locus YDR388W, stronger effect = lower value 1 | locus YDR392W, strain spt3, stronger effect = lower value 1 | locus YDR502C, strain sam2, stronger effect = lower value 0.997 | locus YEL003W, strain gim4, stronger effect = lower value 1.01 | locus YEL037C, strain rad23, stronger effect = lower value 0.985 | locus YEL061C, strain CIN8 (second series), stronger effect = lower value 0.982 | locus YEL061C, strain CIN8, stronger effect = lower value 1.01 | locus YER015W, strain faa2, stronger effect = lower value 0.996 | locus YER016W, strain bim1, stronger effect = lower value 0.976 | locus YER110C, stronger effect = lower value 1 | locus YER111C, strain swi4, stronger effect = lower value 0.967 | locus YER155C, strain BEM2 (second series), stronger effect = lower value 0.968 | locus YER155C, strain BEM2, stronger effect = lower value 0.973 | locus YER167W, strain BCK2, stronger effect = lower value 1.01 | locus YFR010W, strain ubp6, stronger effect = lower value 0.985 | locus YGL078C, strain dbp3, stronger effect = lower value 0.995 | locus YGL086W, strain mad1, stronger effect = lower value 0.993 | locus YGL167C, strain pmr1, stronger effect = lower value 0.978 | locus YGL173C, strain kem1, stronger effect = lower value 0.986 | locus YGL227W, strain vid30, stronger effect = lower value 0.982 | locus YGL240W, strain doc1, stronger effect = lower value 0.981 | locus YGL248W, strain PDE1, stronger effect = lower value 1.01 | locus YGL253W, strain hxk2, stronger effect = lower value 0.985 | locus YGR078C, strain PAC10, stronger effect = lower value 1.02 | locus YGR135W, strain pre9, stronger effect = lower value 0.998 | locus YGR229C, strain SMI1, stronger effect = lower value 1.01 | locus YGR252W, strain gcn5, stronger effect = lower value 1 | locus YHR013C, strain ard1, stronger effect = lower value 1.01 | locus YHR027C, strain rpn1, stronger effect = lower value 1 | locus YHR030C, strain SLT2, stronger effect = lower value 1.01 and 0.941 | locus YHR079C, strain IRE1 (second series), stronger effect = lower value 0.995 | locus YHR079C, strain IRE1, stronger effect = lower value 0.969 | locus YHR094C, strain hxt1, stronger effect = lower value 0.992 | locus YHR129C, strain ARP1, stronger effect = lower value 1.01 | locus YHR142W, strain chs7, stronger effect = lower value 0.986 | locus YHR200W, strain rpn10, stronger effect = lower value 0.999 | locus YIL066C, strain RNR3, stronger effect = lower value 1.01 | locus YIL073C, strain SPO22, stronger effect = lower value 1.08 | locus YIL125W, strain kgd1, stronger effect = lower value 0.994 | locus YIR030C, strain dcg1, stronger effect = lower value 0.995 | locus YJL092W, strain hpr5, stronger effect = lower value 1 | locus YJL095W, strain BCK1 (second series), stronger effect = lower value 0.985 | locus YJL095W, strain BCK1, stronger effect = lower value 1.02 and 0.998 | locus YJL115W, strain asf1, stronger effect = lower value 0.994 | locus YJL129C, strain trk1, stronger effect = lower value 0.963 | locus YJL134W, strain LCB3, stronger effect = lower value 1 | locus YJL154C, strain vps35, stronger effect = lower value 0.969 | locus YJL164C, strain tpk1, stronger effect = lower value 1 | locus YJL166W, strain qcr8, stronger effect = lower value 0.98 | locus YJL168C, strain set2, stronger effect = lower value 0.996 | locus YJL187C, strain SWE1 (second series), stronger effect = lower value 1.01 | locus YJL187C, strain SWE1, stronger effect = lower value 0.981 | locus YJR043C, strain POL32, stronger effect = lower value 1.02 | locus YJR066W, strain TOR1, stronger effect = lower value 0.987
